Most compounds without a hit are left out; they make up all but 9.5% or so of the library.
Tau ThT inhib – tau fibrillization inhibition (ThT binding). P10636. recombinant tau K18 P301L, heparin-induced fibrillization, ThT fluorescence. Potency, µM (series often up to 57.4 µM), inactives show top-dose activity, negative = inhibition, actives largely listed as inhibitors. hit rate 2.1% among 270,000; note: nearly all actives have a fitted effect of over 55% in size
Target sequence (P10636 561-689 P618L limits assumed): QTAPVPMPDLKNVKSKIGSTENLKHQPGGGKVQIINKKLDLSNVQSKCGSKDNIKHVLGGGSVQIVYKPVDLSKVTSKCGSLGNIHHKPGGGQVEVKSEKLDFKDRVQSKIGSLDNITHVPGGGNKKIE
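Heparin-induced fibrillization of the P301L-mutant K18 repeat-domain fragment of human tau was followed by ThT binding in quantitative high-throughput format.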
HPGD block – HPGD (human) dehydrogenase inhibition. Potency, µM, for inactives: at the highest dose activity change, negative = inhibition, usual class: inhibitors. hit rate 4.3% among 150,000. purified HPGD, NADH fluorescence kinetic, PGE2 substrate; active = well fitted inhibition curve with a large enough effect, not every such curve was filed as active; inconclusive = small, poorly fitted or top-dose-only effect, or another doubt; inactive = no such curve, though single readings can be large or run the other way
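NADH formation kinetics: reaction with 30 uM PGE2 and 1 mM NAD+ (final), 20 nM enzyme, Tris-HCl pH 8 with Tween 20, after 15 min compound preincubation at room temperature. Fluorescence change, last versus first of five reads.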
NPSR antag – antagonists of human neuropeptide S receptor cAMP signaling; Q6W5P4; CHO-NPSR cells, cAMP TR-FRET, antagonist mode; Potency, µM (top dose mostly 38.3 µM), inactives show at the top dose activity change, negative = inhibition, hits mostly inhibitors; hit rate 1% among 220,000; AID 1461; note: nearly all actives have a fitted effect of over 50% in size
ALDH1A1 inh – ALDH1A1 (human) enzyme inhibition; hit rate 7.3% among 220,000; Purified ALDH1A1, NADH fluorescence, propionaldehyde substrate; Potency, µM (titrated, usually from 75.3 µM), without a hit: at the top dose activity, negative = inhibition, hits mostly inhibitors; active = well fitted inhibition curve with a large enough effect, not every such curve was filed as active; inconclusive = small, poorly fitted or top-dose-only effect, or another doubt; inactive = no such curve, though single readings can be large or run the other way;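 note: plate controls were no enzyme wells and a reference inhibitor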
Target sequence (P00352 whole entry, looked up): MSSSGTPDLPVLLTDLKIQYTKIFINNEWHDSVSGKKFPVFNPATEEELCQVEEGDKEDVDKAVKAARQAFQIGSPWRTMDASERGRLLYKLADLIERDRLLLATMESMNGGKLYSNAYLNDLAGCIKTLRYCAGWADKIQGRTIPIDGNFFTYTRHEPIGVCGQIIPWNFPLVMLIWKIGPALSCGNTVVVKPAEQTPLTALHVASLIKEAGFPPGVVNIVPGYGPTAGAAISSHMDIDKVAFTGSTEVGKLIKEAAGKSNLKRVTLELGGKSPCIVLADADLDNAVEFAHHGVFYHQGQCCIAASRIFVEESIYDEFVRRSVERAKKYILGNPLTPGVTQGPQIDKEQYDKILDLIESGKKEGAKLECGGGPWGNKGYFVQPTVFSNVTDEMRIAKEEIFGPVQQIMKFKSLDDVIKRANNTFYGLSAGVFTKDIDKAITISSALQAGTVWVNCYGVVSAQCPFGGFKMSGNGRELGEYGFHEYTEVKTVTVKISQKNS
Tau fluor counter – counter-screen for tau fibril formation inhibitors; Potency, µM (titrated, usually from 57.7 µM), inactives show top-dose activity change, negative = decrease; AID 1463; tau K18 P301L Alexa594 fluorescence, heparin fibrillization; hit rate 0.93% among 280,000; note: nearly all actives have a fitted effect of over 55% in size
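Human K18 P301L tau (15 uM unlabeled plus 0.24 uM Alexa 594-labeled, final) in 100 mM sodium acetate pH 7 was mixed with compound and 20 uM heparin and incubated 6 hr at 37 C.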
Tau fibril FP – blocks human tau fibril formation measured by polarization | K18 P301L tau heparin fibrillization, Alexa594 FP, 6 h | P10636 | Potency, µM (doses to about 57.7 µM), for the others: top-dose activity, negative = inhibition, most hits filed as inhibitors | hit rate 0.39% among 280,000; note: nearly all actives have a fitted effect of over 55% in size
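Heparin (20 uM) drove fibril formation of recombinant tau K18 P301L, 15 uM unlabeled with 0.24 uM Alexa 594 label, for 6 hr at 37 C in 100 mM sodium acetate pH 7. Fluorescence polarization (555/632 nm) read 1 hr after 30 uM ThT.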
Numbers without * were called inactive; ? = inconclusive; / = no result given; [ ] = remark or other dose. Unless noted, calls come from the whole dose curve; as a rule, active = well fitted curve in the direction sought with a large enough effect; inconclusive = small, poorly fitted or top-dose-only effect, or another doubt; inactive = no such curve, though single readings can be large; an effect the other way counts as inactive or inconclusive. Unless noted, % is set by controls: 0 for no effect and ±100 for the full control effect; potency is the fitted concentration of half-maximal effect.

SMILES	Tau ThT inhib	HPGD block	NPSR antag	ALDH1A1 inh	Tau fluor counter	Tau fibril FP
O=c1oc2ccccc2c(N2CCN(c3ccccc3F)CC2)c1CN1CCCC1	-11.7%	/	/	/	-7.4%	4.2%
CC(=O)NNc1nc(-c2ccc(NC(C)=O)cc2)cs1	-0.6%	-21.8%	24.1%	-2.1%	-5.6%	-2.9%
CCOC(=O)N/N=C1/C[C@@H](O)[C@@H](O)[C@@H]2[C@@H]3C(=O)N(Cc4ccccc4)C(=O)[C@H]3CC[C@@H]12	-6.6%[11.5 µM]	/	/	6.2%[13.5 µM]	-6.5%[11.6 µM]	-5.7%[11.6 µM]
COc1ccc(OC)c(C2=NOC(C(=O)Nc3cc(C)on3)C2)c1 (stereo unspecified)	-1.9%	/	7.2%	/	-5.6%	?
C#CCOCCOCCOCCNc1nc(N2CCN(C(=O)C([C@@H](C)CC)n3cc(C(N)Cc4ccc(O)cc4)nn3)CC2)nc(N2CCN(C(=O)[C@H](CCC(=O)O)n3cc(C(N)Cc4ccc(O)cc4)nn3)CC2)n1 (stereo partly specified)	-0.6%	/	-24.2%	?	-2.1%	3.9%
C=CCN(CC=C)S(=O)(=O)c1ccc2nsnc2c1	-6.8%	-16.3%	-3.5%[46.1 µM]	-8.9%	-9.8%	-11.4%
COc1ccc(C2NC(=O)NC3=C2CCc2ccccc23)cc1 (stereo unspecified)	25.1µM*	?	-19.9%[46.1 µM]	?	-19.3%	?
CC(=O)c1cccc(NC(=O)CCS(=O)(=O)c2cccc3nsnc23)c1	?	28.2µM*	-9.0%[46.1 µM]	22.4µM*	-21.6%	?
Cc1cc(NC(=O)c2sc(Nc3ccc(F)c(Cl)c3)nc2N)no1	?	/	-19.8%	13.3%	?	6.5%
CC(C)CCN1CCNC(=O)C1CC(=O)Nc1ccc(F)cc1 (stereo unspecified)	2.7%	-14.2%	-12.1%[46.1 µM]	17.8µM*	1.2%	-1.2%
COc1ccccc1CN1CCCC2(CCN(C(=O)c3cc(C(F)(F)F)cc(C(F)(F)F)c3)CC2)C1	/	-3.5%	/	10.6%	/	/
COc1ccccc1OCC(=O)Nc1ccc2c(c1)C(=O)N(CC1CCCO1)C2=O (stereo unspecified)	-14.4%	/	-7.7%	4.47µM*	-15.5%	0.7%
CCOc1ccc2c(c1)c(=O)c(S(=O)(=O)c1ccc(CC)cc1)cn2Cc1cccc(Cl)c1	-1.4%	/	/	/	2.6%	-1.1%
[O-][N+](=Nc1ccccc1)c1ccccc1	/	1.4%	/	-6.1%	/	/
O=C(CN1CCN(C/C=C/c2ccccc2)CC1)Nc1cc([N+](=O)[O-])ccc1Cl	8.7%	-8.7%	1.4%	10µM*	7.2%	3.0%
CN(C)S(=O)(=O)c1cccc(NC(=O)c2cc(-c3cccs3)nn2-c2ccccc2)c1	7.1%	?	-7.7%	22.4µM*	6.0%	2.7%
Cc1ccn2c(=O)cc(CSc3nnc(NC(=O)c4ccccc4Cl)s3)nc2c1	3.6%	/	/	/	1.1%	-3.2%
COc1ccc(CNc2nc3c(-c4ccccc4)nnn3c3ccccc23)cc1	15.9%	/	/	/	-11.8%	-4.2%
Cc1cc(O)c(-c2cc(O)c(C)cc2O)cc1O	7.94µM*	?	?	?	?	14.1µM*
Cc1ccc(S(=O)(=O)Oc2ccccc2/C=N/N=C(N)N)cc1	-12.0%	/	-25.0%	-9.9%	?	?
Cc1ccc2oc3c(c(=O)c2c1)C(c1ccc(F)cc1)N(CCCN1CCOCC1)C3=O (stereo unspecified)	-19.9%	-25.4%	-9.3%[46.1 µM]	3.55µM*	-10.6%	-1.1%
CN1CCN(Cc2c(O)ccc3cc(Br)ccc23)CC1	?	/	-8.4%	25.1µM*	-20.6%	?
CCC1=C(OC(=O)N(CC)CC)N2C(=O)OC(=NCCOC)[C@]2(C)[C@H]2C1=CC[C@H]1C(=O)N(C)C(=O)[C@H]12	-9.6%	-9.1%	/	-10.4%	-8.9%	-3.8%
COc1cc(/C=C/C(=O)OCC(=O)Nc2ccc(S(=O)(=O)N3CCCC3)cc2)ccc1O	-14.1%	?	-10.0%	?	?	?
Cc1ccc2oc3c(c(=O)c2c1)C(c1cccc(Cl)c1)N(CCCN1CCOCC1)C3=O (stereo unspecified)	-8.3%	-0.2%	-12.1%[46.1 µM]	12.6µM*	-5.2%	2.9%
SMILES	Tau ThT inhib	HPGD block	NPSR antag	ALDH1A1 inh	Tau fluor counter	Tau fibril FP
O=C(c1ccccc1)c1ccccc1N1C(=O)C=CC1=O	12.2%	/	?	3.16µM*	1.5%	2.9%
COc1ccc(-n2nnnc2SCC(=O)c2cccc(OC)c2)cc1	-9.0%	-7.5%	-20.3%[46.1 µM]	2.7%	?	-17.0%
O=C(Oc1cccc(OC(=O)N2CCCCC2)c1)N1CCCCC1	-9.9%	/	-1.5%	-1.2%	17.3%[2.34 µM]	8.2%[2.34 µM]
CC(=O)OCC(=O)Nc1ccc([N+](=O)[O-])cc1Cl	-2.2%	/	6.9%	8.0%	-4.8%	-23.3%
CC1(C)CC(=NO)CC(C)(C)N1	4.9%	-5.6%	1.3%[46.1 µM]	18.0%	-0.5%	-0.4%
Cc1[nH]nc2c1C(c1ccc(OC(=O)c3ccco3)cc1)C(C#N)=C(N)O2 (stereo unspecified)	?	-13.5%	-6.3%[46.1 µM]	?	-11.6%	-11.1%
Cc1nnc(SCc2ccccc2)[nH]c1=O	0.5%	/	-5.0%	7.08µM*	-4.8%	1.9%
Cc1cccc(C)c1NC(=O)c1ccc2nc(CCc3ccccc3)oc2c1	-15.9%	/	/	/	-7.4%	4.9%
Cc1cc2nc(Sc3c([N+](=O)[O-])nc(C)n3Cc3ccccc3)[nH]c2cc1C	1.7%	-22.2%	-57.0%	1.12µM*	1.6%	7.2%
CCN(CC)c1ccc(NC(=O)CSc2nnc(C)c(=O)[nH]2)cc1	-15.8%	/	/	/	-18.9%	1.8%
CCn1cc(/C=N/O)c(C)n1	2.6%	0.3%	7.7%[46.1 µM]	3.6%	6.7%	5.0%
O=C(Cn1nc(-c2ccccc2F)ccc1=O)Nc1ccc(S(=O)(=O)N2CCCCCC2)cc1	-1.9%	31.6µM*	-13.4%	?	?	?
COC(=O)c1ccc2nc(C)c(C)nc2c1	2.8%	-9.2%	3.6%[46.1 µM]	6.3%	3.1%	0.3%
CCCSc1ncc(Cl)c(C(=O)NCc2ccc(OC)cc2)n1	0.0%	/	/	/	-9.2%	-2.8%
CC(=O)N1CCc2cc(S(=O)(=O)NC(Cc3ccccc3)C(=O)NCc3ccccc3Cl)ccc21 (stereo unspecified)	-9.7%	/	/	/	-20.0%	6.6%
O=C(N/N=C/c1c[nH]c2ccccc12)c1cc(-c2ccccc2)n[nH]1	?	-19.9%	-18.6%	-0.5%	25.1µM*[quencher]	14.7%
Nc1ccc(C(=O)C(=O)c2ccc(N)cc2)cc1	-6.8%	/	-5.5%	/	-11.4%	3.6%
Cc1ccc(-n2c(SCC3CCCCO3)nnc2-c2ccco2)cc1 (stereo unspecified)	-12.3%	15.8µM*	?	?	-1.3%	-7.9%
Cc1cc(Br)ccc1S(=O)(=O)n1ccnc1C	1.1%	/	8.5%	1.1%	7.5%	1.7%
COc1ccc(NC(=O)CSc2nc(-c3ccc(F)cc3)c3cccc(C)c3n2)cc1	5.9%	/	/	/	0.8%	?
O=C(c1ccccc1)c1nc2ccccc2[nH]c1=O	0.4%	25.1µM*	-13.0%[46.1 µM]	2.9%	-0.5%	2.3%
Cc1ccc(Oc2ccc(-c3nnc(-c4ccccc4)o3)cc2[N+](=O)[O-])cc1C	-15.7%	-16.4%	2.4%	-8.6%	-18.9%	7.1%

Source: PubChem (National Center for Advancing Translational Sciences (NCATS))
